Laboratory results published in PubChem BioAssay (EPA / NIEHS).
Inconclusive results are not listed. Activity calls are given as the source filed them. The calls were made as follows, unless noted: active = hit-call score of the fitted dose curve at least 0.9, where 1 is the maximum; inactive = score below 0.9.

Legend:
[1] = ATG_GAL4_TRANS: Attagene TRANS-FACTORIAL HepG2 Assay for GAL4 (Internal Marker) (AID 2282976; active = hit-call score of the fitted dose curve at least 0.9, where 1 is the maximum); details: HepG2 Attagene TRANS GAL4 internal marker reporter
In short: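 RT-PCR/capillary electrophoresis readout of reporter mRNA. HepG2, transient MRTU transfection (GAL4-UAS reporters), 24 h compound exposure. Background-control endpoint, positive direction vs DMSO baseline.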

[2] = molecular target: Oxysterols receptor LXR-alpha (Homo sapiens) (UniProt Q13133); assay: ATG_LXRa_TRANS: Attagene TRANS-FACTORIAL HepG2 Assay for human Liver X Receptor alpha (LXRa) (AID 2282980; active = hit-call score of the fitted dose curve at least 0.9, where 1 is the maximum); details: HepG2 Attagene TRANS reporter, LXRa transactivation
Sequence of Oxysterols receptor LXR-alpha (Homo sapiens) (Q13133 whole entry, looked up, the tested form may be a part): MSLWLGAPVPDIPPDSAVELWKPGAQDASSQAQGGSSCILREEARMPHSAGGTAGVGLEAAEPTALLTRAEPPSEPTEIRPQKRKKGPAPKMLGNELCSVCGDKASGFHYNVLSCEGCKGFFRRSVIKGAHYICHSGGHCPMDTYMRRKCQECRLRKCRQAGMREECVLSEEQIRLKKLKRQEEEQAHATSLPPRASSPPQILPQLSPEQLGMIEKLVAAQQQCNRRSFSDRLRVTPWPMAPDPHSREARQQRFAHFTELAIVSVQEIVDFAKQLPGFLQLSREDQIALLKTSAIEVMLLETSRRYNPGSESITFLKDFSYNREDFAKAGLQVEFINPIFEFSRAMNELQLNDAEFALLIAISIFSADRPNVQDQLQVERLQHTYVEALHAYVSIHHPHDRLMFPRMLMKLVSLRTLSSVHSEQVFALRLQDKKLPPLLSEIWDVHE
In short: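 Read-out: reporter transcript levels by RT-PCR plus capillary electrophoresis, fluorescence intensity. Transiently transfected HepG2, exogenous NR-GAL4 chimera, GAL4-UAS reporters; 24 h compound exposure. Activity = increase over DMSO negative control.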

[3] = molecular target: Oxysterols receptor LXR-beta (Homo sapiens) (UniProt P55055); assay: ATG_LXRb_TRANS: Attagene TRANS-FACTORIAL HepG2 Assay for human Liver X Receptor beta (LXRb) (AID 2282981; active = hit-call score of the fitted dose curve at least 0.9, where 1 is the maximum); details: HepG2 Attagene TRANS GAL4-LXRb reporter, mRNA
Sequence of Oxysterols receptor LXR-beta (Homo sapiens) (P55055 whole entry, looked up, the tested form may be a part): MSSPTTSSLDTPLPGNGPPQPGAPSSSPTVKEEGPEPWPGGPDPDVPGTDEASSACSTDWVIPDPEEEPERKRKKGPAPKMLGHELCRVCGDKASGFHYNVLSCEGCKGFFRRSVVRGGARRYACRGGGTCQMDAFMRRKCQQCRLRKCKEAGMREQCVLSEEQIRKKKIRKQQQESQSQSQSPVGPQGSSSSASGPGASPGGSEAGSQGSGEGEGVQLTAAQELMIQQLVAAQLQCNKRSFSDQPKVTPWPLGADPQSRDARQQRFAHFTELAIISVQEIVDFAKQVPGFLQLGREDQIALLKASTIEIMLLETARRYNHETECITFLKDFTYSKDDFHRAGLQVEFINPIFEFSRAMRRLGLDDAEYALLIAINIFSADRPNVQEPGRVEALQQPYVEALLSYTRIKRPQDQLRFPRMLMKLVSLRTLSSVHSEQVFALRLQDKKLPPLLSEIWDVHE
In short: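 Liver-derived HepG2 cells transfected with Gal4-responsive reporters were dosed for 24 h. Activation was scored as rise in reporter mRNA, by RT-PCR and capillary electrophoresis, above DMSO baseline.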

[4] = molecular target: Hepatocyte nuclear factor 4-alpha (Homo sapiens) (UniProt P41235); assay: ATG_HNF4a_TRANS: Attagene TRANS-FACTORIAL HepG2 Assay for human Hepatocyte Nuclear Factor 4 alpha (HNF4a) (AID 2282982; active = hit-call score of the fitted dose curve at least 0.9, where 1 is the maximum); details: HepG2 HNF4a transactivation reporter, mRNA readout
Sequence of Hepatocyte nuclear factor 4-alpha (Homo sapiens) (P41235 whole entry, looked up, the tested form may be a part): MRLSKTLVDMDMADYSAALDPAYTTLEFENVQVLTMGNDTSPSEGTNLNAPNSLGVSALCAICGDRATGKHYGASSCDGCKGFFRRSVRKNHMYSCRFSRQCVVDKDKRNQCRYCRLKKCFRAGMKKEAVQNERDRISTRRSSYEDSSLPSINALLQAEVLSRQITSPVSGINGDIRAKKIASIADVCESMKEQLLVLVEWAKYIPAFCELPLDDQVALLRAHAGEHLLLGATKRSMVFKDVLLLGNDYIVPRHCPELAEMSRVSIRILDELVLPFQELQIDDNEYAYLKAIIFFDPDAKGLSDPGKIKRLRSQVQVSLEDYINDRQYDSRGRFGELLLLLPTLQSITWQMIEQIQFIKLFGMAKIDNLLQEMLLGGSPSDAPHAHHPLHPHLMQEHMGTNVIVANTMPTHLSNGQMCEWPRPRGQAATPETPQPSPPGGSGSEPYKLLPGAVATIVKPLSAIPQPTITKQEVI
In short: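 Using HepG2 liver cells transfected with GAL4-UAS reporter units, chemical-induced mRNA increases were assessed after 24 hours. Fluorescent RT-PCR fragments were separated by capillary electrophoresis and compared with DMSO negative controls.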

[5] = ATG_M_06_TRANS: Attagene TRANS-FACTORIAL HepG2 Assay for M06 Transcription Factor (Internal Marker) (AID 2282983; active = hit-call score of the fitted dose curve at least 0.9, where 1 is the maximum); details: HepG2 Attagene TRANS M06 internal marker reporter
In short: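 Read-out: fluorescent reporter cDNA fragments resolved by capillary electrophoresis after RT-PCR and HpaI cut. Source cells were HepG2 carrying transfected multi-reporter GAL4 constructs, dosed 24 h. Increase over DMSO control analysed.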

[6] = ATG_M_32_TRANS: Attagene TRANS-FACTORIAL HepG2 Assay for M32 Transcription Factor (Internal Marker) (AID 2282984; active = hit-call score of the fitted dose curve at least 0.9, where 1 is the maximum;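 also: transcript level of a background control reporter unit measured by RT-PCR and capillary electrophoresis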); details: HepG2 Attagene TRANS M32 internal marker reporter
In short: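 Fluorescence-detected mRNA induction, HepG2 liver cells, 24 h after dosing. Multiple GAL4-UAS reporter units introduced by transient transfection; background-control endpoint analysed for gain of signal against DMSO.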

[7] = molecular target: Nuclear receptor subfamily 4 group A member 2 (Homo sapiens) (UniProt P43354); assay: ATG_NURR1_TRANS: Attagene TRANS-FACTORIAL HepG2 Assay for human Nuclear Receptor Related Protein 1 (NURR1) (AID 2282985; active = hit-call score of the fitted dose curve at least 0.9, where 1 is the maximum); details: HepG2 Attagene TRANS reporter, mRNA readout
Sequence of Nuclear receptor subfamily 4 group A member 2 (Homo sapiens) (P43354 whole entry, looked up, the tested form may be a part): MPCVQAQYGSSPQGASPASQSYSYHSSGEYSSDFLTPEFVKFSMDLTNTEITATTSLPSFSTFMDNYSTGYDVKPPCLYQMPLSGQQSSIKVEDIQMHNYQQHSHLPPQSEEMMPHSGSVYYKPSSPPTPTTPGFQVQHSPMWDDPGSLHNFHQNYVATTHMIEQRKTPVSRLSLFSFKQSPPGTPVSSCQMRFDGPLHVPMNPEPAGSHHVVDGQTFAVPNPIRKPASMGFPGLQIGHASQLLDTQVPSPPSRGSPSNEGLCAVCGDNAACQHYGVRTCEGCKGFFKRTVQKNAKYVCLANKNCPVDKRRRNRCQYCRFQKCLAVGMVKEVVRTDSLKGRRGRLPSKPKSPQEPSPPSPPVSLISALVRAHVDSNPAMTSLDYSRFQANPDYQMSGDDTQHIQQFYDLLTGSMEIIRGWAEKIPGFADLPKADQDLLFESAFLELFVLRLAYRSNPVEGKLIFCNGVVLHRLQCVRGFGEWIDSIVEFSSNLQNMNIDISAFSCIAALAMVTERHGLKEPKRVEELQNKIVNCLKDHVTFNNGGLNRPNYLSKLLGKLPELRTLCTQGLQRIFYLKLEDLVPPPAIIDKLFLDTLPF
In short: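 Chimeric NR-Gal4 proteins were expressed in human HepG2 cells bearing GAL4-UAS reporter units, and induced reporter mRNA was quantified 24 h post-dosing by RT-PCR and capillary electrophoresis.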

[8] = molecular target: Transcriptional activator Myb (Homo sapiens) (UniProt P10242); assay: ATG_Myb_CIS: Attagene CIS-FACTORIAL HepG2 Assay for human Myeloblastosis (Myb) Proto-Oncogene Transcription Factor (AID 2282986); details: HepG2 Attagene CIS-FACTORIAL Myb reporter transcription; actives raise or lower the signal
Sequence of Transcriptional activator Myb (Homo sapiens) (P10242 whole entry, looked up): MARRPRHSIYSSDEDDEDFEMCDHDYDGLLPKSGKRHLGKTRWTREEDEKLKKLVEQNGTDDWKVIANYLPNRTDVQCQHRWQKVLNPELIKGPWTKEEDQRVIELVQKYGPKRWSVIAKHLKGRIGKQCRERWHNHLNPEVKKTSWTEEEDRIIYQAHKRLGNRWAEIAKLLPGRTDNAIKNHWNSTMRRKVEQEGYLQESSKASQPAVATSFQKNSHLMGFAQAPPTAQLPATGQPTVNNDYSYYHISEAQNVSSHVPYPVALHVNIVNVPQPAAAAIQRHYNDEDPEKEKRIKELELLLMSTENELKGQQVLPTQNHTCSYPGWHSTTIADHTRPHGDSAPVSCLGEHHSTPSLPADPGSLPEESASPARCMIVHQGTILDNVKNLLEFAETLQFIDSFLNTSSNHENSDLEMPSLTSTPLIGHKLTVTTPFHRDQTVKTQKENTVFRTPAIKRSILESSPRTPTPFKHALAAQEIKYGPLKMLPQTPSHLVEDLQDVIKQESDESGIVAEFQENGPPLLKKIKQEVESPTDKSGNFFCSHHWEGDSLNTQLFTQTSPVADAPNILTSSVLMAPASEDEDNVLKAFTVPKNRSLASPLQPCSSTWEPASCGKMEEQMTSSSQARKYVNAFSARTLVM
In short: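 HepG2, transient MRTU transfection (cis-element promoters, endogenous TF activity), 24 h compound exposure. Readout: reporter mRNA via RT-PCR, 6-FAM labeling, HpaI digest, capillary electrophoresis. Gain/loss fit vs DMSO.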

[9] = molecular target: Nuclear respiratory factor 1 (Homo sapiens) (UniProt Q16656); assay: ATG_NRF1_CIS: Attagene CIS-FACTORIAL HepG2 Assay for human Nuclear Respiratory Factor 1 (NRF1) Orphan Gene (AID 2282987); details: HepG2 NRF1 cis-element reporter, Attagene multiplex; actives raise or lower the signal
Sequence of Nuclear respiratory factor 1 (Homo sapiens) (Q16656 whole entry, looked up): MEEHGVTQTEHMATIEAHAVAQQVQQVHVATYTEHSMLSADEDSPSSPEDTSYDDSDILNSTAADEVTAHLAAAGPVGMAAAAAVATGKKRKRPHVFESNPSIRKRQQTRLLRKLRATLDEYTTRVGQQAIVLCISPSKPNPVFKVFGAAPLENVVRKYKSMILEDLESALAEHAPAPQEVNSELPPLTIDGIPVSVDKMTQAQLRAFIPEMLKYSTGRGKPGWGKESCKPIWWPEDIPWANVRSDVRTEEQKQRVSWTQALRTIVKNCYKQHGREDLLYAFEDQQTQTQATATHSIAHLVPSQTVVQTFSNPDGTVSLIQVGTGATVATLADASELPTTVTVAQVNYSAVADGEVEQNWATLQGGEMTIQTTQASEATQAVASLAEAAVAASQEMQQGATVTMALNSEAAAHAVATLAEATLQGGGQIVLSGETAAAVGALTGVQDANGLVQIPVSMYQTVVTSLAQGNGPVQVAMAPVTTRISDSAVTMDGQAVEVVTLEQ
In short: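 Endogenous NRF1-driven reporter transcription measured in transiently transfected human HepG2 liver cells. Readout: reporter mRNA by RT-PCR and capillary electrophoresis with fluorescence detection, 24 h post-dosing. Gain or loss of signal fitted relative to DMSO baseline.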

[10] = ATG_NFI_CIS: Attagene CIS-FACTORIAL HepG2 Assay for human Nuclear Factor I (NFI) (AID 2282989); details: HepG2 cis-regulatory reporter, NFI response element transcription; actives raise or lower the signal
In short: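 Cells: human liver HepG2, transiently transfected with promoter-regulated reporter transcription units. Exposure 24 h. Detection: fluorescent RT-PCR products separated by capillary electrophoresis, normalised to DMSO negative control.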

[11] = molecular target: Myc proto-oncogene protein (Homo sapiens) (UniProt P01106); assay: ATG_Myc_CIS: Attagene CIS-FACTORIAL HepG2 Assay for human Myelocytomatosis (Myc) Proto-Oncogene Transcription Factor (AID 2282990); details: HepG2, Attagene cis-reporter transcription factor activity; actives raise or lower the signal
Sequence of Myc proto-oncogene protein (Homo sapiens) (P01106 whole entry, looked up): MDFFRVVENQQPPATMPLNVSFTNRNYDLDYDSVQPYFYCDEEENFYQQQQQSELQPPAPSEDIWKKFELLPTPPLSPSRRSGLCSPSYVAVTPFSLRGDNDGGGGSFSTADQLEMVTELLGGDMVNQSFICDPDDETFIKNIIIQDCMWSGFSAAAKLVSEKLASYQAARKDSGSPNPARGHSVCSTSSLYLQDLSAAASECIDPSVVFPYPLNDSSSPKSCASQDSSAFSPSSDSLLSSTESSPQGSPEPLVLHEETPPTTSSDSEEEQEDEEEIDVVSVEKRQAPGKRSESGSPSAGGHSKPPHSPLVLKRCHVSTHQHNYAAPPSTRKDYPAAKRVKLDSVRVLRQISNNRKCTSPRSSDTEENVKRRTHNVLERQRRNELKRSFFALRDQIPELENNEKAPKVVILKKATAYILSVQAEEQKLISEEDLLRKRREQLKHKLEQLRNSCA
In short: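 Multiplexed cis-reporter transcription in HepG2 cells after 24 h chemical treatment. Reporter mRNA measured by RT-PCR and capillary electrophoresis fluorescence; activity fitted bidirectionally against DMSO control.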

[12] = ATG_NF_kB_CIS: Attagene CIS-FACTORIAL HepG2 Assay for human Nuclear Factor Kappa B (NF-kB) (AID 2282991); details: HepG2 Attagene cis-factorial NF-kB reporter mRNA; actives raise or lower the signal
In short: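 Read-out: reporter transcript levels quantified by RT-PCR plus capillary electrophoresis of 6-FAM-labelled, HpaI-cut fragments. Transfected HepG2 cells, 24 h compound exposure, endogenous NF-kB-driven cis element; gain or loss scored versus DMSO.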

[13] = ATG_NRF2_ARE_CIS: Attagene CIS-FACTORIAL HepG2 Assay for human Nuclear Factor Erythroid 2 Related Factor 2 (NFR2) response to Antioxidant Response Elements (ARE) (AID 2282992); details: HepG2 Attagene ARE/NRF2 reporter, transcription factor activity; actives raise or lower the signal
In short: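 Endogenous transcription factor activity in human liver HepG2 cells is tracked via a cis-element-driven reporter within a multiplexed set. mRNA induction is read by RT-PCR and capillary electrophoresis after 24 h, with DMSO as baseline.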

[14] = ATG_Oct_MLP_CIS: Attagene CIS-FACTORIAL HepG2 Assay for human Octamer-Binding Transcription Factor (Oct) (AID 2282993); details: HepG2 Attagene cis-factorial Oct reporter, mRNA; actives raise or lower the signal
In short: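 HepG2, transient MRTU transfection, cis promoter elements; 24 h dosing; RT-PCR/CE fluorescence read-out of reporter mRNA; fit both directions vs DMSO.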

[15] = BSK_3C_TissueFactor: BioMAP Diversity Plus: 3C Assay for Tissue Factor Biomarker Activity (AID 2282997); details: BioMAP 3C HUVEC, tissue factor biomarker readout; actives raise or lower the signal
In short: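 HUVEC, 3C system, 24 h post-dose; Tissue Factor by ELISA; bidirectional fit vs DMSO baseline.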

[16] = BSK_3C_VCAM1: BioMAP Diversity Plus: 3C Assay for Vascular cell adhesion molecule 1 (VCAM1) Biomarker Activity (AID 2282999); details: BioMAP 3C HUVEC, VCAM1 ELISA, cytokine-stimulated; actives raise or lower the signal
In short: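 Vascular primary endothelium (human umbilical vein) was exposed to chemicals and assayed 24 h later. VCAM-1 levels came from ELISA, with DMSO serving as baseline for bidirectional fitting.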

[17] = molecular target: Glucocorticoid receptor (Homo sapiens) (UniProt P04150); assay: ATG_GR_TRANS: Attagene TRANS-FACTORIAL HepG2 Assay for human Glucocorticoid Receptor (GR) (AID 2282978; active = hit-call score of the fitted dose curve at least 0.9, where 1 is the maximum;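 also: activators score as hits since higher reporter transcript over DMSO is fitted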); details: HepG2 Attagene TRANS GR reporter, mRNA transcription
Sequence of Glucocorticoid receptor (Homo sapiens) (P04150 whole entry, looked up, the tested form may be a part): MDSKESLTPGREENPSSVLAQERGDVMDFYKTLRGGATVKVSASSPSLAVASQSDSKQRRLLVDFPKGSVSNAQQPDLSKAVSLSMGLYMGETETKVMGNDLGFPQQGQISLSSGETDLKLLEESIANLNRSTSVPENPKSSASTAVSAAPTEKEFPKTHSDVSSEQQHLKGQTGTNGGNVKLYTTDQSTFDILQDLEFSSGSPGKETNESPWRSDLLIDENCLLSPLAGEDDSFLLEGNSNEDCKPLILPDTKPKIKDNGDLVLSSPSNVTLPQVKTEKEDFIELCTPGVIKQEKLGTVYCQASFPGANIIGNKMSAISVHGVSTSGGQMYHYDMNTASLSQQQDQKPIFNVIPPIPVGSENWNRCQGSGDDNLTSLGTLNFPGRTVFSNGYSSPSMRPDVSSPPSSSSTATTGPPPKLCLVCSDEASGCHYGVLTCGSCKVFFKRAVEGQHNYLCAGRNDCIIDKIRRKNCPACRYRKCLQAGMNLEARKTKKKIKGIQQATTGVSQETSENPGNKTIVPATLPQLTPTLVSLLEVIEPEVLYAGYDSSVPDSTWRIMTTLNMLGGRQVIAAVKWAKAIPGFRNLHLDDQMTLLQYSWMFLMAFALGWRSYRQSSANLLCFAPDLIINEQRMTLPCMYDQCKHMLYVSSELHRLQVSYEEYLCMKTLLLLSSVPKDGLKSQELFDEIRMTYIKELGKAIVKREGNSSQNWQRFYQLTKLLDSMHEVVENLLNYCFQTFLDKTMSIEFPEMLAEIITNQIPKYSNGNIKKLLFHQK
In short: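 Transient MRTU transfection of HepG2 (GAL4-UAS reporters, exogenous NR-GAL4 chimeras), 24 h dosing. Readout: reporter transcript via RT-PCR + capillary electrophoresis fluorescence. Positive direction vs DMSO baseline.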

[18] = molecular target: Bile acid receptor (Homo sapiens) (UniProt Q96RI1); assay: ATG_FXR_TRANS: Attagene TRANS-FACTORIAL HepG2 Assay for Farnesoid X Receptor (FXR) (AID 2282979; active = hit-call score of the fitted dose curve at least 0.9, where 1 is the maximum;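 also: hits raise reporter mRNA above DMSO so AC50 marks FXR activation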); details: HepG2 Attagene TRANS FXR-GAL4 reporter transcription
Sequence of Bile acid receptor (Homo sapiens) (Q96RI1 whole entry, looked up, the tested form may be a part): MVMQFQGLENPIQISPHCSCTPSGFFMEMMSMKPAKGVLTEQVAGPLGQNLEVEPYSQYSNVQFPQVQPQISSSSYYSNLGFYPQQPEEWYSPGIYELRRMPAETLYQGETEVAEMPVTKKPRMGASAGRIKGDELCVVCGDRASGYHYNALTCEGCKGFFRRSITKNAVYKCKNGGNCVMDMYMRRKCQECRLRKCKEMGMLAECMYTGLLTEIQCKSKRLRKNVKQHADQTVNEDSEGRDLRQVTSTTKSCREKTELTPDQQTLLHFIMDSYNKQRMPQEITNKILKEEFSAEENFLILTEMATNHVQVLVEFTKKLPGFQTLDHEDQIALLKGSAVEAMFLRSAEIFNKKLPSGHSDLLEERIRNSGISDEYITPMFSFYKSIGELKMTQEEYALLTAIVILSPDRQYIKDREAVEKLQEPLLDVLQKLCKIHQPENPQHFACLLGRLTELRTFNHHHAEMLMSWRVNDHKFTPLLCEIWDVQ
In short: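 Read-out: fluorescent reporter transcripts quantified by capillary electrophoresis after RT-PCR of total RNA. Source cells were HepG2 transiently carrying chimeric NR-GAL4 plus GAL4-UAS reporter units, dosed 24 h. Activity fitted upward relative to DMSO baseline.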

[19] = BSK_3C_uPAR: BioMAP Diversity Plus: 3C Assay for Urokinase-type plasminogen activator receptor (uPAR) Biomarker Activity (AID 2282998); details: BioMAP 3C HUVEC, uPAR biomarker ELISA; actives raise or lower the signal
In short: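 A multiplexed primary-cell system built on human umbilical vein endothelium was used, with chemical present for 24 h before reading. Cell-surface uPAR was detected by ELISA; signal change in either direction counted against DMSO.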

[20] = molecular target: Cellular tumor antigen p53 (Homo sapiens) (UniProt P04637); assay: ATG_p53_CIS: Attagene CIS-FACTORIAL HepG2 Assay for human p53 Transcription Factor (AID 2282994); details: HepG2 p53 cis-element reporter, Attagene mRNA; actives raise or lower the signal
In short: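 Steps: transfect HepG2 with multiplexed cis reporter constructs; dose chemicals 24 h; extract RNA, reverse-transcribe, PCR-amplify reporter sequences; FAM-label, HpaI-digest, resolve fragments by CE. Activity fitted both directions relative to DMSO.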

Measured: AC50

COP(=S)(OC)Oc1ccc([N+](=O)[O-])cc1
not listed: [17] | [18] | [19] | [20]
inactive: all other assays above

CCc1ccc(C(=O)NN(C(=O)c2cc(C)cc(C)c2)C(C)(C)C)cc1
active: [12] 9.92 µM | [13] 9.92 µM
not listed: [1] | [2] | [3] | [6] | [7] | [19] | [20]
inactive: all other assays above

C#CCN1C(=O)COc2cc(F)c(N3C(=O)C4=C(CCCC4)C3=O)cc21
active: [13] 40.4 µM
not listed: [1] | [5] | [18] | [19] | [20]
inactive: all other assays above

OCCOc1ccccc1
not listed: [1] | [4] | [5] | [12] | [18] | [19] | [20]
inactive: all other assays above

O=[N+]([O-])c1c(Cl)c(Cl)c(Cl)c(Cl)c1Cl
active: [12] 13.8 µM | [13] 4.17 µM | [16] 21.4 µM
not listed: [1] | [5] | [18] | [19] | [20]
inactive: all other assays above

C[C@H]1[C@H](c2ccc(Cl)cc2)SC(=O)N1C(=O)NC1CCCCC1
active: [13] 13.5 µM | [14] 13.7 µM
not listed: [1] | [6] | [12] | [17] | [18] | [19] | [20]
inactive: all other assays above

N#CN
not listed: [1] | [2] | [17] | [18] | [19] | [20]
inactive: all other assays above

CNC(=O)CSP(=S)(OC)OC
not listed: [1] | [12] | [17] | [18] | [19] | [20]
inactive: all other assays above

CCC(C)(C)C(=O)OC1=C(c2ccc(Cl)cc2Cl)C(=O)OC12CCCCC2
active: [11] 4.04 µM | [13] 1.27 µM | [15] 13.4 µM | [16] 24.7 µM
inactive: [2] | [3] | [7] | [8] | [9] | [10] | [12] | [14]

Clc1ccccc1-c1nnc(-c2ccccc2Cl)nn1
active: [13] 13.6 µM
not listed: [1] | [2] | [5] | [12] | [17] | [18] | [20]
inactive: all other assays above

CCOC1Oc2ccc(OS(C)(=O)=O)cc2C1(C)C (centres undefined)
active: [13] 9.79 µM | [14] 23.9 µM
not listed: [1] | [5] | [17] | [18] | [19] | [20]
inactive: all other assays above

CC[C@H](C)[C@H]1O[C@]2(C=C[C@@H]1C)C[C@@H]1C[C@@H](C/C=C(\C)[C@@H](O[C@H]3C[C@H](OC)[C@@H](O[C@H]4C[C@H](OC)[C@@H](O)[C@H](C)O4)[C@H](C)O3)[C@@H](C)/C=C/C=C3\CO[C@@H]4[C@H](O)C(C)=C[C@@H](C(=O)O1)[C@]34O)O2 (tested in a mixture with another compound)
active: [15] 12 µM | [16] 9.38 µM
inactive: [17] | [3] | [4] | [8] | [9] | [10] | [11] | [12] | [13] | [14]

CNC(=O)Oc1cccc(N=CN(C)C)c1
active: [10] 82.3 µM | [13] 50 µM | [14] 25.7 µM | [16] 29 µM
inactive: [18] | [2] | [3] | [4] | [5] | [8] | [9] | [11] | [15]

Cc1cc(C)nc(NC(=O)NS(=O)(=O)c2ccccc2C(=O)OC2COC2)n1
active: [14] 50 µM
not listed: [1] | [2] | [6] | [7] | [18] | [19] | [20]
inactive: all other assays above

COC(=O)c1ccccc1S(=O)(=O)NC(=O)N(C)c1nc(C)nc(OC)n1
not listed: [1] | [2] | [6] | [17] | [18] | [19]
inactive: all other assays above
